In PubChem BioAssay (NCI):
Values joined by “and” are separate entries in the source; they are usually repeats but may differ in a detail not shown here. Identical values can stand only once. This is part of a sample that, as a whole, favours compounds with a hit. Of some 83,000 tested, about 20% had one in any assay.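 The endpoint reported here, percent growth, reads 100 for growth as untreated, 0 for no net growth and -100 for all cells dead.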 Active and inactive are the calls of the source. The calls were made as follows: active = growth percent below 10; inactive = the rest.

How the values were obtained:
Assay in all cases: NCI-60 one-dose screen, 48 h (100 = growth as untreated, 0 = no growth, -100 = all killed)
Conditions in all cases: 10 µM unless noted
DU-145 prostate = test system: DU-145 prostate
K-562 leukemia = test system: K-562 leukemia
MALME-3M melanoma = test system: MALME-3M melanoma
MDA-MB-231 breast = test system: MDA-MB-231 breast
RXF 393 renal = test system: RXF 393 renal
SF-268 CNS = test system: SF-268 CNS
SF-295 CNS = test system: SF-295 CNS
SF-539 CNS = test system: SF-539 CNS
UACC-257 melanoma = test system: UACC-257 melanoma
M14 melanoma = test system: M14 melanoma
HCT-15 colon = test system: HCT-15 colon
HT29 colon = test system: HT29 colon
SNB-75 CNS = test system: SNB-75 CNS
SNB-19 CNS = test system: SNB-19 CNS
U251 CNS = test system: U251 CNS
SK-MEL-5 melanoma = test system: SK-MEL-5 melanoma
UACC-62 melanoma = test system: UACC-62 melanoma
LOX IMVI melanoma = test system: LOX IMVI melanoma
SK-MEL-28 melanoma = test system: SK-MEL-28 melanoma
PC-3 prostate = test system: PC-3 prostate

Row | SMILES | growth (DU-145 prostate) | growth (K-562 leukemia) | growth (MALME-3M melanoma) | growth (MDA-MB-231 breast) | growth (RXF 393 renal) | growth (SF-268 CNS) | growth (SF-295 CNS) | growth (SF-539 CNS) | growth (UACC-257 melanoma) | growth (M14 melanoma) | growth (HCT-15 colon) | growth (HT29 colon) | growth (SNB-75 CNS) | growth (SNB-19 CNS) | growth (U251 CNS) | growth (SK-MEL-5 melanoma) | growth (UACC-62 melanoma) | growth (LOX IMVI melanoma) | growth (SK-MEL-28 melanoma) | growth (PC-3 prostate)
1 | S=C(N/N=C/c1ccccn1)Nc1ccccn1 | 28.4% (inactive) | 8.45% (active) | 10.6% (inactive) | 42.4% (inactive) | 2.43% (active) | 32% (inactive) | 27.1% (inactive) | 14.1% (inactive) | -14.9% (active) | 0.168% (active) | 23.8% (inactive) | 10.4% (inactive) | 46.1% (inactive) | 50.5% (inactive) | 10.1% (inactive) | -22.2% (active) | 1.53% (active) | 5.96% (active) | 21.5% (inactive) | 
2 | COc1ccccc1OC(=O)Oc1ccccc1OC | 112% (inactive) and 96% (inactive) | 125% (inactive) and 104% (inactive) | 94.8% (inactive) and 98.5% (inactive) | 103% (inactive) and 107% (inactive) | 102% (inactive) and 113% (inactive) | 111% (inactive) and 94.9% (inactive) | 106% (inactive) and 103% (inactive) | 121% (inactive) and 103% (inactive) | 97.6% (inactive) and 115% (inactive) | 103% (inactive) and 99.7% (inactive) | 110% (inactive) and 95.2% (inactive) | 102% (inactive) and 95.7% (inactive) | 97.8% (inactive) and 90.8% (inactive) | 104% (inactive) | 111% (inactive) and 106% (inactive) | 100% (inactive) | 100% (inactive) and 96.4% (inactive) | 107% (inactive) and 95% (inactive) |  | 
3 | Cc1ccc(N=C=C(c2ccccc2)c2ccccc2)cc1 | 108% (inactive) | 8.39% (active) | 95% (inactive) | 83.3% (inactive) | 92.5% (inactive) | 93.5% (inactive) | 98% (inactive) | 91% (inactive) | 89.1% (inactive) | -7.3% (active) | 67.6% (inactive) | 97.6% (inactive) | 78.1% (inactive) | 85.2% (inactive) | 81.5% (inactive) | 89.3% (inactive) | 84.6% (inactive) | 5.05% (active) |  | 
4 | Cn1c2c(c3ccccc31)CCN1C[C@@H]3CCCC[C@H]3C[C@@H]21 | -49% (active) | 12.9% (inactive) | 3.28% (active) | 28.5% (inactive) | -24.4% (active) | 16.1% (inactive) | -30.1% (active) | -1.74% (active) | 55.4% (inactive) | -59.3% (active) | 9.14% (active) | 1.8% (active) | -21.7% (active) | 18.3% (inactive) | 19.8% (inactive) | -16.1% (active) | 18.4% (inactive) | 15.6% (inactive) | 31.1% (inactive) | 
5 | O=C1c2cccnc2-c2nccc3c2c1nc1cc(Br)ccc13 | -88.9% (active) and -99.9% (active) | -87.4% (active) and -25.6% (active) | 8.18% (active) | -9.52% (active) and -58% (active) | -51.7% (active) and -90.9% (active) | -1.91% (active) and -63.6% (active) | 0% (active) and -84.3% (active) | -87.2% (active) and -90.5% (active) | -78.4% (active) and -83.7% (active) | -77.1% (active) | -49.5% (active) and -71.3% (active) | -35% (active) and -75.9% (active) | 9.53% (active) and -98.7% (active) | -49.7% (active) and -79% (active) | -75% (active) and -97.8% (active) | -97% (active) and -95.4% (active) | -95.1% (active) and -74.6% (active) | -45.9% (active) and -71.1% (active) | -67.5% (active) and -74.4% (active) | -43.2% (active) and -86.6% (active)
6 | CCOC(=O)c1c(C)[nH]c(CO)c1C | 101% (inactive) | 101% (inactive) | 91.1% (inactive) | 104% (inactive) | 134% (inactive) | 96.7% (inactive) | 95.1% (inactive) | 104% (inactive) | 94.2% (inactive) | 95.5% (inactive) | 106% (inactive) | 96.4% (inactive) | 101% (inactive) | 98.4% (inactive) | 99% (inactive) | 99.1% (inactive) | 93.4% (inactive) | 101% (inactive) | 103% (inactive) | 98.1% (inactive)
7 | O=[N+]([O-])c1ccc2c(N=Nc3ccc4ccccc4c3O)c(O)cc(S(=O)(=O)O)c2c1 | 104% (inactive) | 96.3% (inactive) | 99.9% (inactive) | 74.2% (inactive) | 97% (inactive) | 72.4% (inactive) | 102% (inactive) | 96.9% (inactive) | 99.2% (inactive) | 80.7% (inactive) | 85.1% (inactive) | 104% (inactive) | 105% (inactive) | 79.7% (inactive) | 57.7% (inactive) | 85% (inactive) | 79.4% (inactive) | 66.2% (inactive) | 98.8% (inactive) | 
8 | COC(=O)Nc1nc2ccc(C(=O)c3ccccc3)cc2[nH]1 | 26.8% (inactive) and -20.2% (active) and -19.3% (active) | 6.5% (active) and 4.72% (active) and 4.39% (active) | 26.5% (inactive) and 58.6% (inactive) and 54.1% (inactive) | 51.3% (inactive) and 25.5% (inactive) and 38% (inactive) | -12.3% (active) and -5.96% (active) | 53.7% (inactive) and 21.3% (inactive) and 27.4% (inactive) | 0.877% (active) and -10.3% (active) and -13.1% (active) | 2.99% (active) and -28.1% (active) and -34% (active) | 61% (inactive) and 77.2% (inactive) and 69.8% (inactive) | -24.2% (active) and 0.911% (active) and 20.7% (inactive) | 30.2% (inactive) and 14.1% (inactive) and 15.8% (inactive) | 4% (active) and 5.13% (active) and 2.8% (active) | 8.68% (active) and 89.4% (inactive) and 23.9% (inactive) | 33.6% (inactive) and 14.3% (inactive) and 33.1% (inactive) | 23.7% (inactive) and 19.9% (inactive) and 16.9% (inactive) | 8.39% (active) and 4.91% (active) and -9.41% (active) | 47.8% (inactive) and 31.1% (inactive) and 37.4% (inactive) | 37.6% (inactive) and 31.3% (inactive) and 31.1% (inactive) |  | 
9 | COC(=O)[C@@]12OC[C@]34[C@H]([C@@H](O)[C@@H]1O)[C@@]1(C)[C@H](O)C(=O)C=C(C)[C@@H]1C[C@H]3OC(=O)C(OC(C)=O)[C@@H]24 (stereo partly drawn) | -64.4% (active) | -60% (active) | -70.1% (active) | -39.5% (active) | -63.6% (active) | -31.2% (active) | -53.9% (active) | -36.7% (active) | -54.4% (active) | -84.9% (active) | -27.3% (active) | 6.8% (active) | -80.1% (active) | -18.8% (active) | -31.4% (active) | -76.9% (active) | -88.8% (active) |  | -51.5% (active) | -51% (active)
10 | CCN1/C(=C\c2cc[n+](CC)c3ccccc23)C=Cc2ccccc21 | 22.9% (inactive) | 16.4% (inactive) | 1.55% (active) | 3.42% (active) | 16.4% (inactive) | 26.3% (inactive) | 0.16% (active) | 7.56% (active) | -1.1% (active) | 10.5% (inactive) | 29.7% (inactive) | 8.56% (active) | 14.3% (inactive) | 17.1% (inactive) | 17% (inactive) | -74.4% (active) | -21.4% (active) | 4.04% (active) | 3% (active) | 11.4% (inactive)
11 | CC(=Nc1ccc(N(C)C)cc1)c1ccccc1 | 46.9% (inactive) | 22.5% (inactive) | 85.5% (inactive) | 66.5% (inactive) | 72.8% (inactive) | 82.3% (inactive) | 44.4% (inactive) | 56.7% (inactive) | 59.4% (inactive) | 66.1% (inactive) | 68.5% (inactive) | 35.2% (inactive) | 86% (inactive) | 45% (inactive) | 27.2% (inactive) | 54.6% (inactive) | 68% (inactive) |  | 65.4% (inactive) | 37.8% (inactive)
12 | Cc1ccnc2c1ccc1c(C)ccnc12 | 27.4% (inactive) | 12% (inactive) | 19.1% (inactive) | 31.9% (inactive) | 26.2% (inactive) | 22.8% (inactive) | 18.3% (inactive) | -3.71% (active) | 2.29% (active) | -11.5% (active) | 20.9% (inactive) | 17.7% (inactive) | 52.4% (inactive) | 21.9% (inactive) | 7.48% (active) | 18.3% (inactive) | 2.66% (active) | 2.99% (active) | 20.7% (inactive) | 22% (inactive)
13 | O=C(Nc1ccc(F)cc1)ON=C1CCCCC1 | 106% [100 µM] (inactive) | 79.6% [100 µM] (inactive) | 108% [100 µM] (inactive) | 101% [100 µM] (inactive) | 102% [100 µM] (inactive) | 96.3% [100 µM] (inactive) | 100% [100 µM] (inactive) | 93.5% [100 µM] (inactive) | 98.8% [100 µM] (inactive) | 111% [100 µM] (inactive) | 97% [100 µM] (inactive) | 103% [100 µM] (inactive) | 85% [100 µM] (inactive) | 94% [100 µM] (inactive) | 102% [100 µM] (inactive) | 99.6% [100 µM] (inactive) | 54.5% [100 µM] (inactive) |  | 108% [100 µM] (inactive) | 89.5% [100 µM] (inactive)
